Laboratory results as given in PubChem BioAssay AID1053127 (Broad Institute, 2014).
Entries with a potency or affinity are not part of this list.

Test: CTGF mRNA reduction under YAP1 overexpression, dose response, mechanism study for YAP1 pathway inhibitor project, DLD1 cells, RT-qPCR, cherry-pick (AID 1053127)
Conditions: DLD1 YAP1-overexpressing, 24 h; series mostly up to 26 µM; CTGF fold change (delta-delta-Ct), lower = inhibition: at the top concentration;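 active = compounds whose fitted curve of lowered CTGF expression reaches half effect within a set concentration limit; inconclusive = flat moderate drop in CTGF, or unreliable curve fit; inactive = the rest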

CTGF fold change (delta-delta-Ct), lower = inhibition, inactive:
COc1ccc(NC(=O)N2CCCCN3[C@@H](CO)[C@H](c4ccc(-c5ccccc5F)cc4)[C@@H]3C2)cc1 1.16 unspecified
CCCC#Cc1ccc([C@@H]2[C@@H](C#N)N(C(=O)CN3CCOCC3)[C@H]2CO)cc1 1.04 unspecified [at 23.5 µM]
C[C@H]1CN([C@@H](C)CO)C(=O)c2cccc(NC(=O)c3ccc(-c4nccs4)cc3)c2O[C@@H]1CN(C)C(=O)Nc1ccc(C(F)(F)F)cc1 0.52 unspecified
C[C@@H]1CN([C@H](C)CO)S(=O)(=O)c2ccc(C#Cc3ccccc3F)cc2O[C@@H]1CN(C)C(=O)Cc1cccnc1 0.807 unspecified
CN(C)C(=O)c1ccc(-c2cccc(-c3nc(C(=O)NCc4ccccc4)cc4c3[C@@H](CCO)N([S@](=O)C(C)(C)C)C4)c2)cc1 1.52 unspecified
C[C@@H]1CN([C@H](C)CO)C(=O)c2c(c3ccccc3n2C)-c2ccccc2CO[C@@H]1CN(C)Cc1cccc(C(F)(F)F)c1 0.675 unspecified [at 23.5 µM]
Cc1ccc(S(=O)(=O)N2CC[C@@H]3[C@H]2c2cc(-c4cccc(C(=O)N(C)C)c4)ccc2N[C@@H]3CO)cc1 2.06 unspecified [at 23.5 µM]
CC(C)(C)[S@](=O)N1Cc2cc(C(=O)NCCc3ccncc3)nc(-c3cccc(-c4cccc(C#N)c4)c3)c2[C@@H]1CCO 1.03 unspecified
CN1C(=O)c2cc(NC(=O)Cc3cccs3)ccc2OC[C@@H]2O[C@@H](CC(=O)NCCc3ccncc3)CC[C@H]21 0.98 unspecified [at 23.5 µM]
COc1ccc2c3c([nH]c2c1)[C@H](CO)NCC31CCN(C(=O)Cc2cccnc2)CC1 1.14 unspecified
CC(C)(C)[S@](=O)N1Cc2cc(C(=O)NCc3ccccn3)nc(-c3cccc(-c4ccccc4F)c3)c2[C@@H]1CCO 1.52 unspecified
CCc1nc(N2[C@H](CO)[C@@H](c3ccccc3-c3ccc(F)cc3)[C@@H]2C#N)sc1C 0.697 unspecified
CN1CCN(C(=O)C[C@@H]2CC[C@H]3[C@@H](COc4ccc(NC(=O)C5CCOCC5)cc4C(=O)N3C)O2)CC1 1.25 unspecified
N#C[C@@H]1[C@H](c2ccc(-c3cccc(F)c3)cc2)[C@H](CO)N1C(=O)NC1CCCC1 1.04 unspecified
CO[C@@H]1CN(C)C(=O)c2cc(NS(=O)(=O)c3ccccc3C)ccc2OC[C@@H](C)N(S(=O)(=O)c2ccccc2)C[C@H]1C 1 unspecified
C[C@@H]1CN([C@@H](C)CO)C(=O)c2cc(C#Cc3ccccc3)cnc2O[C@@H]1CN(C)C(=O)c1ccccc1 1.05 unspecified
C[C@@H]1CN([C@H](C)CO)C(=O)c2ccccc2-c2ccccc2CO[C@@H]1CN(C)Cc1ccc2c(c1)OCCN2C 0.735 unspecified
COc1ccccc1NC(=O)N1CCCCN2[C@@H](CO)[C@H](c3ccc(-c4cccc(C#N)c4)cc3)[C@@H]2C1 1.01 unspecified
COc1ccc2c3c(n(C)c2c1)[C@@H](CO)N(Cc1ccncc1)CC31CN(C(=O)Nc2cccc(F)c2)C1 1.12 unspecified
O=S(=O)(c1ccccc1)N1CCCCN2[C@H](C1)[C@@H](c1ccc(C#CC3CCCC3)cc1)[C@@H]2CO 0.946 unspecified
CNC[C@H]1Oc2c(NC(=O)Nc3cccc4ccccc34)cccc2C(=O)N([C@H](C)CO)C[C@@H]1C 0.844 unspecified
C[C@H](O)C#Cc1ccc([C@H]2[C@@H](CO)N3CCCCN(C(=O)c4ccc5c(c4)OCO5)C[C@@H]23)cc1 0.952 unspecified [at 23.5 µM]
C[C@@H]1CN([C@@H](C)CO)C(=O)c2cccc(NC(=O)c3nc4ccccc4s3)c2O[C@H]1CN(C)C(=O)Nc1ccc2c(c1)OCO2 0.834 unspecified
CO[C@@H](CN(C)S(=O)(=O)c1ccc(C)cc1)[C@@H](C)CN([C@H](C)CO)S(=O)(=O)c1cccc(Cl)c1 0.886 unspecified
O=S(=O)(Cc1ccccc1)N1CC2(C1)[C@H](c1ccccc1)[C@H](CO)N2CC1CCCC1 0.631 unspecified
CO[C@H]1CN(C)C(=O)c2cc(NC(=O)Nc3ccccc3F)ccc2OC[C@H](C)N(CCC(F)(F)F)C[C@@H]1C 1.03 unspecified
C[C@@H]1CC=CC[C@@H](c2cccc(Cl)c2)NC(=O)[C@H](Cc2ccccc2)N(C)C(=O)c2ccccc2O1 (mixture of isomers) 0.763 unspecified
C[C@H]1CN([C@@H](C)CO)S(=O)(=O)c2ccc(-c3cncnc3)cc2O[C@@H]1CN(C)C(=O)NC1CCCC1 0.826 unspecified
C[C@@H]1CN([C@@H](C)CO)C(=O)c2cc(NC(=O)Nc3ccccc3)ccc2O[C@@H](C)CCCCO[C@@H]1CN(C)C(=O)Nc1ccccc1 1.02 unspecified
